HT1080 IDH1KD tx: HT-1080 IDH1 knockdown cell toxicity (counter line); Potency, µM (titrated, usually from 46.1 µM), for inactives: at the top dose activity, negative = toxicity, usual class: cytotoxic; 360,000 compounds, 2% hits; HT-1080 IDH1 knockdown viability, ATP luminescence, 48 h;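 further: potency means the concentration at half of the fitted maximal effect; 0% = DMSO wells and -100% = cell-free medium wells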
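Using the IDH1-knockdown HT-1080 line run in the same batch and compound series as the NT line, viability after 48 h at 37 °C was determined by CellTiter-Glo luminescence and expressed as % activity.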
HT1080-NT tox: kills 2HG-producing HT-1080-NT fibrosarcoma cells; HT-1080-NT fibrosarcoma viability, CellTiter-Glo ATP luminescence, 48 h; Potency, µM (titrated, usually from 46.1 µM), for the others: top-dose activity, negative = less viability, hits mostly cytotoxic; 360,000 compounds, 1.6% hits;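 further: NT is the 2HG producing partner of a matched IDH1 knockdown line; potency means the concentration at half of the fitted maximal effect; 0% = DMSO-treated cells and -100% = media-only wells without cells; nearly all actives have a fitted effect of over 55% in size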
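A 48-hour cytotoxicity screen used HT-1080-NT cells plated 2 hours before compound delivery. ATP-based CellTiter-Glo luminescence measured viability, normalized to DMSO and no-cell controls.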
IL1B secr inh: inflammasome signaling inhibition, IL-1 beta readout | THP-1 LPS/ATP IL-1B secretion, AlphaLISA, 16 h; active compounds read low | activity change, % at 57.5 µM | 360,000 compounds, 4.7% hits; in the data active means activity change below about -50%; inconclusive means mostly about -30% to -49%
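Secreted IL-1B measured by AlphaLISA bead assay after 16 h compound exposure of THP-1 cells; compounds (final up to 57.5 uM) added 1 h before LPS (250 ng/mL) and ATP (1.25 mM) stimulation; lower signal means less secretion.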
TDP1 cell noCPT: qHTS for Inhibitors of human tyrosyl-DNA phosphodiesterase 1 (TDP1): qHTS in cells in absence of CPT; 420,000 compounds, 15% hits; DT40 Tdp1-/- hTDP1 cells, no CPT, ATP luminescence, 48 h; AID 686978, 2013; Potency, µM (top dose mostly 46.2 µM), inactives show at the top dose activity change, negative = growth inhibition, actives largely listed as inhibitors; further: potency means the concentration at half of the fitted maximal effect; nearly all actives have a fitted effect of over 55% in size
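Growth kinetics read by CellTiter-Glo luminescence after ≥48 hr at 37 °C. Cells: DT40 Tdp1-/- stably carrying human TDP1, 400 per well, compound exposure in the absence of CPT (DMSO vehicle).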
DT40 TDP1 CPT: DT40-hTDP1 cell growth loss with CPT; chicken DT40 Tdp1-/-;hTDP1 cells + 20 nM CPT, ATP luminescence, 48 h; Potency, µM (highest dose often 46.2 µM), for the others: at the top dose activity change, negative = growth inhibition, actives largely listed as inhibitors; 420,000 compounds, 12% hits; AID 686979; further: potency means the concentration at half of the fitted maximal effect; nearly all actives have a fitted effect of over 55% in size
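Chicken DT40 Tdp1-/- cells complemented with human TDP1, 400 cells/well, exposed to compounds plus 20 nM camptothecin for at least 48 h at 37 C; viability read as ATP content by CellTiter-Glo luminescence.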
* marks the source's active call; other numbers are inactive results; u = inconclusive; x = no result given; ! = a repeat was not active; [ ] = another dose, or the depositor's remark. Shown are actives, neighbours in structure and some others; about 19% of the full set was active somewhere. Unless noted, the call rests on the fitted dose curve; in most records, active means well fitted curve in the direction sought with a large enough effect; inconclusive means small, poorly fitted or top-dose-only effect, or another doubt; inactive means no such curve, though single readings can be large; an effect the other way counts as inactive or inconclusive. Unless noted, on the % scale 0 is the no-effect control and ±100 the full control effect.

SMILES	HT1080 IDH1KD tx	HT1080-NT tox	IL1B secr inh	TDP1 cell noCPT	DT40 TDP1 CPT
COc1ccc(N(Cc2cccs2)C(=O)c2ccc(OCC(C)C)cc2)cc1	x	x	x	20.6µM*	u
CC(C)c1cccc(-c2csc(C(C)(O)c3ccncc3)n2)c1 (stereo unspecified)	u	u	9.8	13µM*	11.6µM*
O=C(NNC1CC(c2ccccc2)=NN1C(=O)c1ccccc1)c1ccccc1 (stereo unspecified)	-10.1%	-6.9%	-6.9	23.1µM*	25.9µM*
COC(=O)c1ccccc1NC(=O)c1cn2c3c(ccc(Cl)c3c1=O)OC(C)C2 (stereo unspecified)	x	x	x	0.5%	5.7%
O=C(COc1ccc(C(=O)c2ccccc2)cc1)NCc1ccc(F)cc1	2.31µM*	2.06µM*	-2.7	1.03µM*	0.92µM*
COc1ccc(S(=O)(=O)N2CCN(CC(=O)NC3CC3)CC2)cc1	11.0%	8.6%	-2.3	-10.4%	-0.4%
CCOc1ccc2c(c1)OC(c1ccc(OC)cc1)(C(F)(F)F)NC2=O (stereo unspecified)	4.61µM*	u	-28.7	3.26µM*	3.26µM*
COc1ccc(S(=O)(=O)Nc2cccc3c2O[C@H](CN(C)Cc2ccc(Cl)c(Cl)c2)[C@@H](C)CN([C@H](C)CO)C3=O)cc1	u	-28.1%	-56.3*	18.4µM*	20.6µM*
O=C(O)C(=Cc1ccncc1)c1cccc2ccccc12	-7.6%	-1.8%	9.4	-15.8%	-4.0%
CCCCCCN(CCCCCC)C(=O)Cc1c(-c2ccc(F)cc2)[nH]c2ccccc12	8.0%	7.7%	-11.7	13µM*	9.44µM*!
CCOC(=O)C1=C(C)NC(C)=C(C(=O)OCC)C1c1cc2ccc(C)cc2[nH]c1=O	8.2µM*	18.4µM*	51.1	u	23.1µM*
COc1cc(/C=C2/SC(=S)N(Cc3ccccc3)C2=O)cc(Cl)c1O	0.6%	-9.8%	15.5	13µM*	16.4µM*
COC(=O)c1[nH]c2cc(OC)ccc2c1NC(=O)CCN1CCN(c2cccc(C)c2C)CC1	u	u	-15.2	20.6µM*	u
Cc1cccc(NC(=O)C2CCCN2C(=O)NC2CCCCC2)c1 (stereo unspecified)	5.2%	-0.6%	33.6	0.4%	-12.0%
CC(C)(CNC(=O)c1ccc([N+](=O)[O-])c(Cl)c1)CNC(=O)c1ccc([N+](=O)[O-])c(Cl)c1	u	20.6µM*	-112.5*	20.6µM*	18.4µM*
CN(CCc1ccc(Cl)c(Cl)c1)C[C@@H](O)COc1ccc(NS(C)(=O)=O)cc1	x	x	x	23.7µM*	u
Cc1ccc(NC(=O)CCNC(=O)c2ccccc2)cc1F	10.6%	24.7%	-1.7	-40.9%	-1.9%
CCNCC(=O)N1c2ccccc2CCc2ccc(NC(C)=O)cc21	-12.1%	-5.1%	1.5	-7.8%	-12.2%
CS(=O)(=O)c1ccc(Nc2nc(C(N)c3ccccc3)cs2)cc1 (stereo unspecified)	-1.4%	2.0%	-5.2	u	u
COc1ccc([N+](=O)[O-])cc1CN1CCN(c2ncc(Cc3ccccc3)cn2)CC1	u	u	-8.4	18.4µM*	20.6µM*
CCn1cc(C(C)NC(=O)Nc2ccc3c(c2)OCO3)c(C)n1 (stereo unspecified)	6.2%	7.6%	3.2	-2.3%	4.0%
COc1ccc(-c2cc(=O)oc3cc(OC(C)C(=O)NCCCn4ccnc4)ccc23)cc1 (stereo unspecified)	-9.5%	-10.0%	51.5	20.6µM*	18.4µM*
Cc1nc(-c2ccc([N+](=O)[O-])cc2)nc2[nH]ccc(=O)c12	29.7%	u	-8.1	7.5%	-5.1%
Cc1cc(SCC(=O)c2cccs2)n2nc(C)c(-c3ccc(Cl)cc3)c2n1	-12.1%	-17.5%	-7.4	u	16.4µM*
Cc1ccc(-c2nc3ccc(Cl)cn3c2CC2CCCCC2)cc1	18.6%	11.5%	-21.9	u	-20.1%
SMILES	HT1080 IDH1KD tx	HT1080-NT tox	IL1B secr inh	TDP1 cell noCPT	DT40 TDP1 CPT
CCOC(=O)c1c(C)sc2c1N(C(=O)CN(CC)CC)c1cc(Cl)ccc1S2	u	u	-20.0	u	18.4µM*
COC(=O)c1c(C)oc2c1cc(NS(=O)(=O)c1ccc(C(=O)O)cc1)c1ccccc12	-10.1%	-11.4%	19.5	6.4%	-15.8%
CCCOc1ccc(NC(=O)CC2C(=O)N(Cc3ccccc3)C(=S)N2Cc2cccs2)cc1 (stereo unspecified)	-29.9%	-20.6%	u	20.6µM*	9.2µM*
CCOC(=O)c1sc(NC(=O)CSC(=S)N2CCN(C)CC2)nc1C	u	u	u	18.4µM*	25.9µM*
COc1ccc(NC(=O)c2ccc(NC(=O)c3cccs3)cc2)cc1	u	u	-7.8	-10.7%	-19.6%
COC(=O)c1ccccc1NC(=O)Cn1c(=O)cc(C)c2c(C)nn(C)c21	x	x	x	u	-26.9%
NCCOc1ccccc1Cc1ccccc1	-10.8%	-0.8%	-62.2*	u	u
Cc1ccc2nc(NC(=O)C3CC(=O)N(Cc4ccco4)C3)sc2c1 (stereo unspecified)	-3.0%	-9.4%	-24.6	-15.3%	-1.9%
O=S(=O)(Nc1cccc(F)c1)c1ccc2[nH]c3c(c2c1)CCCCC3	x	x	x	u	20.6µM*
O=C(Nc1nccs1)C1Cc2ccccc2CN1S(=O)(=O)c1ccc(F)cc1 (stereo unspecified)	-6.3%	1.5%	6.0	14.6µM*	u
COc1cc([N+](=O)[O-])cc(/C=N/NC(=O)Cn2nccc2C)c1O	u	u	0.0	u	u
COc1ccc(C2CC(=O)c3cnc4c(-c5ccccc5)c(C)nn4c3C2)c(OC)c1 (stereo unspecified)	x	x	x	-12.8%	-12.6%
COC(=O)c1sccc1NC(=O)C12CC3CC(CC(C3)C1)C2	16.1%	8.7%	27.7	-15.0%	-0.9%
N=C(N=C(N)N)N1CCc2ccccc21	-0.3%	1.7%	-7.6	13µM*	u
O=C(Nc1ccccc1)N1CCCC2(CCNCC2)C1	x	x	x	-21.1%	16.6%
Cc1cc(N2CCC(C(=O)Nc3ccc(F)cc3C)CC2)n2nc(C)c(-c3ccc(Cl)cc3)c2n1	x	x	x	-14.5%	u
Cc1nnc(N/N=C/c2cccc(OCc3ccc(Cl)c(Cl)c3)c2)n1N	-18.5%	-17.2%	-83.9*	u	u
Cc1cccc(/C=C\c2ccccc2)n1	x	x	x	-72.1%	u
COc1cc(NS(=O)(=O)c2ccc(N/C=C(\C#N)c3nc4cc(Cl)ccc4o3)cc2)nc(OC)n1	u	u	144.3	14.6µM*	9.2µM*
CCN1C(=O)CC(N2CCC(C(=O)OC)CC2)C1=O (stereo unspecified)	8.7%	7.5%	9.7	-16.8%	12.7%
